Test results taken from PubChem BioAssay.
Unmarked numbers belong to inactive results. The rule behind the calls is not given here.

Biological target: Pantothenate synthetase (Mycobacterium tuberculosis (strain ATCC 25618 / H37Rv)) (UniProt P9WIL5)
Test: Coupled enzyme confirmation of inhibitors against recombinant Mtb PanC (AID 375);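 note: 0% = full reaction with vehicle and 100% = no enzyme background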
Details: coupled enzyme assay; at 10 µM, stronger effect = higher value

Sequence of Pantothenate synthetase (Mycobacterium tuberculosis (strain ATCC 25618 / H37Rv)) (P9WIL5 whole entry, looked up): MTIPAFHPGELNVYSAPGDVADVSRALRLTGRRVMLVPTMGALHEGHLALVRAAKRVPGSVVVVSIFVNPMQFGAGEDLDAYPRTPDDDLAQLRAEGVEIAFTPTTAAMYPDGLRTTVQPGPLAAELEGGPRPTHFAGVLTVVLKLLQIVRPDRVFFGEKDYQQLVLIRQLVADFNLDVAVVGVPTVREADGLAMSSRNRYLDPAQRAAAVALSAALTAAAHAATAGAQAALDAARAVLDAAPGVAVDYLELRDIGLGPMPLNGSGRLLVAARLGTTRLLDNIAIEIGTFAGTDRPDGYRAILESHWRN

SMILES | inhibition [%]
CC1(C)CC(=O)c2sc(NS(C)(=O)=O)nc2C1 | 0
COc1ccccc1-n1cnc2cc(NS(=O)(=O)c3ccccc3)ccc21 | 0
NS(=O)(=O)c1cc2c(cc1Cl)NC(C(Cl)Cl)NS2(=O)=O (configuration not stated) | 2
O=C(NCc1cccs1)C1CC(c2ccccc2O)=NO1 (configuration not stated) | 5
C[C@H](NC(=O)Nc1ccccc1F)C(=O)O | 2
CC(C)C(=O)Nc1ccc2c(c1)nc1n2CCSC1 | 0
O=C(Cn1nnc(-c2ccccc2)n1)Nc1ccccc1N1CCOCC1 | 0
COc1cc2c(cc1OC)C(c1ccc(C)o1)CC(=O)N2 (configuration not stated) | 3
CC(C)COc1nc2ccccc2nc1C(C#N)C(=O)NC1CCCCC1 (configuration not stated) | 0
Cc1ccc2nc(NC(=O)C3CCCN(S(=O)(=O)c4cnc[nH]4)C3)sc2c1 (configuration not stated) | 1
Cc1nnc(NC(=O)C2CCCO2)s1 (configuration not stated) | 3
Cc1nc2sc(C(c3cccc(F)c3)N3CCN(C(=O)c4ccco4)CC3)c(O)n2n1 (configuration not stated) | 0
COc1cccc(Oc2cnc(N)nc2-c2ccc(OC)cc2O)c1 | 2
COc1ccc2nc(C)cc(N3CCOCC3)c2c1 | 0
O=C(Cn1nc(Cc2cccnc2)c2ccccc2c1=O)NCC1CCCO1 (configuration not stated) | 0
CCOc1ccc(NC(=O)C(C)Sc2nnc(C)n2C)cc1 (configuration not stated) | 0
COc1ccccc1-c1c(C)nn2c(C)c(C(C)=O)cnc12 | 3
CC1(C)CC(=O)C2=C(C1)NC(=O)CC2C(=O)NCc1ccc(F)cc1 (configuration not stated) | 0
CC1(C)CC(=O)C2=C(C1)N(CC1CCCO1)C(=O)C2(O)C(F)(F)F (configuration not stated) | 0
COC(=O)CCn1nnc(-c2cccs2)n1 | 1
Cc1c(C(=O)O)sc2ncn(C)c(=O)c12 | 0
COc1cc(NC(=O)Nc2cccc(Cl)c2)c(OC)cc1NC(=O)CN1CCCCC1 | 2
Cn1c(=O)c2c(nc(SCCCC#N)n2Cc2c(F)cccc2Cl)n(C)c1=O | 0
CCOc1ccc(N2C(N)=NC(N)=NC2(C)C)cc1 | 0

SMILES | inhibition [%]
COCCCNC(=O)c1ccccc1NS(=O)(=O)c1ccc(C)cc1 | 1
CCCSc1nnc(-c2ccccc2NC(=O)CC)c(=O)[nH]1 | 0
O=C1C(c2ccncc2)=C(O)c2ccccc21 | 0
CCC(=O)c1ccc(OCCN2CCOCC2)cc1 | 4
Cn1cccc1Cc1nnc(SCC(=O)NCC2CCCO2)n1-c1ccc(F)cc1 (configuration not stated) | 0
O=C(O)c1ccc(-n2nc(C(F)(F)F)c3c2-c2ccoc2CC3)cc1 | 0
Cc1csc(SCC(=O)NC(=O)NCc2ccccc2)n1 | 9
COc1ccc(NC(=O)CCCN2C(=O)C3C4C=CC(C4)C3C2=O)c(OC)c1 (configuration not stated) | 2
COc1cccc(C2CC(c3ccc(F)cc3)Nc3nc(N)nn32)c1 (configuration not stated) | 0
Cc1ccc(-c2[nH]nc3c2C(c2ccc(OC(=O)N4CCOCC4)cc2)C(C#N)=C(N)O3)cc1 (configuration not stated) | 2
CC(C)C12CN3CC(C(C)C)(CN(C1)C3c1ccc3c(c1)OCO3)C2=O (configuration not stated) | 0
CS(=O)(=O)N1CCCC(C(=O)NCCCN2CCC(Cc3ccccc3)CC2)C1 (configuration not stated) | 0
Cc1ccccc1Cn1c(=O)c2c(nc3n2CCCN3Cc2ccccc2)n(C)c1=O | 0
CCOc1ccc(NC(=O)CN2C(=O)C3CCCN3C2=O)cc1 (configuration not stated) | 0
COc1cc(S(=O)(=O)N(C)C)ccc1F | 1
CCOC(=O)C1=C(C)N=C2SCCC(=O)N2C1c1cc(Br)ccc1OC (configuration not stated) | 5
CC1C=CC(C)C(C(=O)O)C1C(=O)O (configuration not stated) | 0
COc1cc(S(=O)(=O)N2CCOCC2)ccc1NC(=O)COC(=O)C12CC3CC(CC(C3)C1)C2 | 1
CCOC(=O)N1CCC(N(C(=O)Nc2ccc(Cl)c(Cl)c2)C(C)CC)CC1 (configuration not stated) | 4
c1ccc(-c2ccc(-c3ccccn3)nn2)nc1 | 8
COc1cc(NC(=O)C(C)Oc2ccccc2)c(C(=O)O)cc1OC (configuration not stated) | 0
CCCCNc1cc(C(=O)O)cc(S(N)(=O)=O)c1Oc1ccccc1 | 3
COc1ccc(C(c2nnnn2C2CCCC2)N2CCC(C)CC2)c(OC)c1 (configuration not stated) | 3
